# Results as given in publication PMC7862700, “An all-to-all approach to the identification of sequence-specific readers for epigenetic DNA modifications on cytosine”.
# Legend:
# Test in all cases: DAPPL (digital affinity profiling via proximity ligation, sequencing); 10 mM Tris-HCl pH 7.5, 50 mM NaCl, 1 mM DTT, 4% glycerol, room temperature, 30 min; GST-TFs on glutathione beads, 16-mer random dsDNA library, 0.1% formaldehyde crosslink after washing; high values mean tight binding
# FEV = molecular target: T1, FEV (Homo sapiens, UniProt Q99581 1-238); details: protein: recombinant; tags: N-terminal GST; dsDNA, one strand shown
# T1 sequence: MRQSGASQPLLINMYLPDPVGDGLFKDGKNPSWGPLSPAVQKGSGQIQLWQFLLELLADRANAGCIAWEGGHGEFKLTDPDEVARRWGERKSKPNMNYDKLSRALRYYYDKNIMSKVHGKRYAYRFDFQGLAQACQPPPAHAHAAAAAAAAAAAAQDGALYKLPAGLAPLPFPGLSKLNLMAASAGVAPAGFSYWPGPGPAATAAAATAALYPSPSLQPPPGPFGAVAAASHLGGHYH
# In short: (§1)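 In yeast, human transcription factors were expressed with a GST fusion, then pulled down on glutathione beads and given DNA barcodes. Pooled with a tag-only sample, they were exposed to 200 nmole of a 16-mer random double-stranded DNA library (Tris/NaCl/DTT/glycerol buffer, room temperature, 30 min), washed, crosslinked with 0.1% formaldehyde, proximity-ligated using BsaI/T4 ligase for 1 h at 37 °C, PCR-amplified and read on an Illumina NextSeq500. Each hexamer's frequency of reads for a factor, divided by the matching frequency for the tag-only sample, gives the binding signal.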
# ETV5 = ETV5 (Homo sapiens, UniProt P41161 1-510); details: protein: recombinant; tags: N-terminal GST; dsDNA, one strand shown
# ETV5, sequence (P41161 whole entry): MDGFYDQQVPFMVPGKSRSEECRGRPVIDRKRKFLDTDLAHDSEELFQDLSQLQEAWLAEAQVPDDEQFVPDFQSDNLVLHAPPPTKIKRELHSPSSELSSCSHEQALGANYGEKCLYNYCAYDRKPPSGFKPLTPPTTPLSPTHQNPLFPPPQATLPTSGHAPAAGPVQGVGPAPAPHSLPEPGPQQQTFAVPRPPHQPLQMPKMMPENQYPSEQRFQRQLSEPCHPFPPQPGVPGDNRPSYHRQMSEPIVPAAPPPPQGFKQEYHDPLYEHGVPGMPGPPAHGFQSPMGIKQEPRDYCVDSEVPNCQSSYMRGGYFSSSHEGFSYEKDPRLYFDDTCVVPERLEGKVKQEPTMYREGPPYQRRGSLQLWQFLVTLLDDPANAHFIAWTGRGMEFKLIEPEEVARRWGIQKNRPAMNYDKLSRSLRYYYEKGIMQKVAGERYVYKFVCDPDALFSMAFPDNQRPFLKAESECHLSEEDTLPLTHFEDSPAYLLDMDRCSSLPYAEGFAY
# In short: as §1
# HSF1 = HSF1 (Homo sapiens, UniProt Q00613 1-529); details: protein: recombinant; tags: N-terminal GST; chain copies: 3; dsDNA, one strand shown
# HSF1, sequence (Q00613 whole entry): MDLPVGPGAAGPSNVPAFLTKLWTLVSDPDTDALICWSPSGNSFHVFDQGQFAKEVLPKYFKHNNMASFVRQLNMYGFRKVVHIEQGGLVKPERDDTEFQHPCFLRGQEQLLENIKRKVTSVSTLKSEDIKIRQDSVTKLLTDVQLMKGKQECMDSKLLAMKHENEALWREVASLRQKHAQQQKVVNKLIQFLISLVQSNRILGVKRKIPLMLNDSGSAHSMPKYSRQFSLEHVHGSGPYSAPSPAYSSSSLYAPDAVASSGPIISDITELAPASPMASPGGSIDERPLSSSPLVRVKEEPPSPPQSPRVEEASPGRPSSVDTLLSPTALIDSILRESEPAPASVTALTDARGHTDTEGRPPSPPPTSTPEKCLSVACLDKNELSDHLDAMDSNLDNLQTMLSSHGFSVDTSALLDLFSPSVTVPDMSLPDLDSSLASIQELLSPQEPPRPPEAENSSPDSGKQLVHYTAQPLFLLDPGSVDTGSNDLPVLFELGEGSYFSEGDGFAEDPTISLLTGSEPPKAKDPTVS
# In short: as §1
# SPIC = molecular target: T2, SPIC (Homo sapiens, UniProt Q8N5J4 1-248); details: protein: recombinant; tags: N-terminal GST; dsDNA, one strand shown
# T2 sequence: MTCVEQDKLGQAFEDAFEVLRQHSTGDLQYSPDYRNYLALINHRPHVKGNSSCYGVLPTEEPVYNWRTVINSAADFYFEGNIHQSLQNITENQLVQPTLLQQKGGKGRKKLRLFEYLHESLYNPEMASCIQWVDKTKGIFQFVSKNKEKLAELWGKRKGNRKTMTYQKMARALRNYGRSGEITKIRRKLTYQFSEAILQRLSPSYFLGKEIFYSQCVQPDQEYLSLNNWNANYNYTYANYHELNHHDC
# In short: as §1
# ELF4 = ELF4 (Homo sapiens, UniProt Q99607 1-663); details: protein: recombinant; tags: N-terminal GST; dsDNA, one strand shown
# ELF4, sequence (Q99607 whole entry): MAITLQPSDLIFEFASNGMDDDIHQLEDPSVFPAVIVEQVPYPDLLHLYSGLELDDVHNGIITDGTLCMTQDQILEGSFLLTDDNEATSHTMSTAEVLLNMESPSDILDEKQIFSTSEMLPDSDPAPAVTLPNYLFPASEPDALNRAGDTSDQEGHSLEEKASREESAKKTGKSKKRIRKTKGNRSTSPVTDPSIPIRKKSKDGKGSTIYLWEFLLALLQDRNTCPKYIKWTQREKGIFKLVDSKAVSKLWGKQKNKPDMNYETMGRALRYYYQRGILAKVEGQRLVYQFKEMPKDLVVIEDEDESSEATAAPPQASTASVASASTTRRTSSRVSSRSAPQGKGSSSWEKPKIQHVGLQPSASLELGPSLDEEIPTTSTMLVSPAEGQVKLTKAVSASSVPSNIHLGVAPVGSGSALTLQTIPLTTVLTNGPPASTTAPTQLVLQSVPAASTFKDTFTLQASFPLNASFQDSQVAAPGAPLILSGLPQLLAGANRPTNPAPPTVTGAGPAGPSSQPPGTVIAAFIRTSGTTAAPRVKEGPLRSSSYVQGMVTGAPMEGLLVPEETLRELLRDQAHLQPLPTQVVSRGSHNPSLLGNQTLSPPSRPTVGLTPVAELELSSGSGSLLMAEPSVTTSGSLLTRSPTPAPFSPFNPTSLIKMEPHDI
# In short: as §1
# ELK4 = molecular target: T3, ELK4 (Homo sapiens, UniProt P28324-2 1-405); details: protein: recombinant; tags: N-terminal GST; dsDNA, one strand shown
# T3 sequence: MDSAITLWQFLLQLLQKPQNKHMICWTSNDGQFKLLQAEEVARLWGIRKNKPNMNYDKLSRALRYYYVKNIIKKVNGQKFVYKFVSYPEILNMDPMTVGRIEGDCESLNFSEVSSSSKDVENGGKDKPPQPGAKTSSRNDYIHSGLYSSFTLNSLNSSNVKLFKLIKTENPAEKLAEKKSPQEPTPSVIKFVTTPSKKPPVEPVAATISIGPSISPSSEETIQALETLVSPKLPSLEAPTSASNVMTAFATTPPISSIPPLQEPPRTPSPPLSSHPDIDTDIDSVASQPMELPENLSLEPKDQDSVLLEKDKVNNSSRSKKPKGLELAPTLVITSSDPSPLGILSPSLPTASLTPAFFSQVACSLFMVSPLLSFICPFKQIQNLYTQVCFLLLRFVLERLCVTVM
# In short: as §1
# ETV2 = molecular target: T4, ETV2 (Homo sapiens, UniProt O00321 1-342); details: protein: recombinant; tags: N-terminal GST; dsDNA, one strand shown
# T4 sequence: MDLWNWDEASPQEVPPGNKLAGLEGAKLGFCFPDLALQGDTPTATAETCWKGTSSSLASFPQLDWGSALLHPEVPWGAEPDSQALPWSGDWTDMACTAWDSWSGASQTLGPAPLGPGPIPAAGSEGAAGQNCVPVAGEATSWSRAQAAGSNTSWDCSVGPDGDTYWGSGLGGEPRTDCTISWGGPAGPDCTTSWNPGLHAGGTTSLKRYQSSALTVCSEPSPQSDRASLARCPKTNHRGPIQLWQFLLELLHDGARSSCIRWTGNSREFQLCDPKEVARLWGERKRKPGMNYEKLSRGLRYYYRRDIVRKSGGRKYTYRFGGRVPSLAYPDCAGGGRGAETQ
# In short: as §1
# ELF3 = molecular target: T5, ELF3 (Homo sapiens, UniProt P78545 1-371); details: protein: recombinant; tags: N-terminal GST; dsDNA, one strand shown
# T5 sequence: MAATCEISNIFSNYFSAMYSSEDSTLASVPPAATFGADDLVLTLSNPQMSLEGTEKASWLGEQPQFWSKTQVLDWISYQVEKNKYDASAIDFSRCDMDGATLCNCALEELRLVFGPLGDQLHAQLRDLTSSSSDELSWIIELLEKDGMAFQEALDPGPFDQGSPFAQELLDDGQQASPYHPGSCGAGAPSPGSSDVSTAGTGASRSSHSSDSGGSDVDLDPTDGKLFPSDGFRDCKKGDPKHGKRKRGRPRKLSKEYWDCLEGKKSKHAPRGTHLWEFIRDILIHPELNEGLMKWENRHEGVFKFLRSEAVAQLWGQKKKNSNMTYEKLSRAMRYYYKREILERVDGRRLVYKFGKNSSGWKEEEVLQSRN
# In short: as §1
# ETV1 = ETV1 (Homo sapiens, UniProt P50549 1-477); details: protein: recombinant; tags: N-terminal GST; dsDNA, one strand shown
# ETV1, sequence (P50549 whole entry): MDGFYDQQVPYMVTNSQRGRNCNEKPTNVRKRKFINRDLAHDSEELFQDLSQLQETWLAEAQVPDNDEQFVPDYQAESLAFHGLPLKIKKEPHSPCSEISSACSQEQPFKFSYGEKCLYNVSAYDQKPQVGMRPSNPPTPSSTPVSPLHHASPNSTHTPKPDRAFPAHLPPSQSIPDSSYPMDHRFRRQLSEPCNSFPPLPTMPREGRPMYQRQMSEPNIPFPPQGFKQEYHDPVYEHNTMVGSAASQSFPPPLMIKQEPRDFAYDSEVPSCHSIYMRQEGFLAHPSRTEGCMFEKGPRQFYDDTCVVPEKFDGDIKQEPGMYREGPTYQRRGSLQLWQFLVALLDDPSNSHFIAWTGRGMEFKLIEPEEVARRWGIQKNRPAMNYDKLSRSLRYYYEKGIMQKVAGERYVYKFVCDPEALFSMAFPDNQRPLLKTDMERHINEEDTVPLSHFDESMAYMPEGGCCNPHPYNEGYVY
# In short: as §1
# ERF = molecular target: T6, ERF (Homo sapiens, UniProt P50548 1-548); details: protein: recombinant; tags: N-terminal GST; dsDNA, one strand shown
# T6 sequence: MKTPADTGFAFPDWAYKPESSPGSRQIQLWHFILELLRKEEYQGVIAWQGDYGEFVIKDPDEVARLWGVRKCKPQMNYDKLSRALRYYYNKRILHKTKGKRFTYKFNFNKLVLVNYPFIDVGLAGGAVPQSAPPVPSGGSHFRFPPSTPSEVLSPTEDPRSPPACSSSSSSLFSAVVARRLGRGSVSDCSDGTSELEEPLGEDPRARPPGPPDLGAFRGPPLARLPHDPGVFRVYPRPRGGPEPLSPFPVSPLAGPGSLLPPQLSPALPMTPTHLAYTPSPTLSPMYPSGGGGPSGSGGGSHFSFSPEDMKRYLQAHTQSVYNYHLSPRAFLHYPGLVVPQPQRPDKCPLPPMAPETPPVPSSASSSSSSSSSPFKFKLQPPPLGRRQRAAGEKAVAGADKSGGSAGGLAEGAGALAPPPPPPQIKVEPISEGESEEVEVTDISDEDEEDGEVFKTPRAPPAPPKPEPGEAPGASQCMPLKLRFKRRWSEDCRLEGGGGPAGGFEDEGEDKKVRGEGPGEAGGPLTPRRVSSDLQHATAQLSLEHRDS
# In short: as §1
# ETV3L = molecular target: T7, ETV3L (Homo sapiens, UniProt Q6ZN32 1-361); details: protein: recombinant; tags: N-terminal GST; dsDNA, one strand shown
# T7 sequence: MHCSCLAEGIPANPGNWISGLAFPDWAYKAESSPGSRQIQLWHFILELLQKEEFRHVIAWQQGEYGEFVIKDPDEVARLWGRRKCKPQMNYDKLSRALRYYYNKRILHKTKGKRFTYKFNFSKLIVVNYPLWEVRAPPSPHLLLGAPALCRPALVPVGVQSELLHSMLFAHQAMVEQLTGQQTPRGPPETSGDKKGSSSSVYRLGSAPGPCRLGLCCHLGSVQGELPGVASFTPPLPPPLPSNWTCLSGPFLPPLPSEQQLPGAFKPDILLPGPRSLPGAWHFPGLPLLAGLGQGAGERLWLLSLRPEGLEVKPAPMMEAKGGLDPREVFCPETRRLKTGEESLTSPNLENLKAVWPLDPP
# In short: as §1
# ETS2 = molecular target: T8, ETS2 (Homo sapiens, UniProt P15036 1-469); details: protein: recombinant; tags: N-terminal GST; dsDNA, one strand shown
# T8 sequence: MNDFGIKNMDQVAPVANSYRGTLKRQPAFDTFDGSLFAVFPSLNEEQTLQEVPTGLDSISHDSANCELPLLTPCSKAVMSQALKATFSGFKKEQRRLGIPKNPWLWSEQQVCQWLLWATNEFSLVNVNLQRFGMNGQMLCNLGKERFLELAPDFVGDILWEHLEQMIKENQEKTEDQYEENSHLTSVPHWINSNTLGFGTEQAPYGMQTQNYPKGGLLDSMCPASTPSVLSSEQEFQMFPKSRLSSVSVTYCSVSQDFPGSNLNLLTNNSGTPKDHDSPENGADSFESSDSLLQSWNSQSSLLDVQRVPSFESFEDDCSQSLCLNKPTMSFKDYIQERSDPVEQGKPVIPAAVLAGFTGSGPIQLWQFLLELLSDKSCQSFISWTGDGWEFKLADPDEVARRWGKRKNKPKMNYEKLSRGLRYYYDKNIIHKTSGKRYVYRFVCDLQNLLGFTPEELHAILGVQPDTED
# In short: as §1
# SPDEF = molecular target: T9, SPDEF (Homo sapiens, UniProt O95238 1-335); details: protein: recombinant; tags: N-terminal GST; dsDNA, one strand shown
# T9 sequence: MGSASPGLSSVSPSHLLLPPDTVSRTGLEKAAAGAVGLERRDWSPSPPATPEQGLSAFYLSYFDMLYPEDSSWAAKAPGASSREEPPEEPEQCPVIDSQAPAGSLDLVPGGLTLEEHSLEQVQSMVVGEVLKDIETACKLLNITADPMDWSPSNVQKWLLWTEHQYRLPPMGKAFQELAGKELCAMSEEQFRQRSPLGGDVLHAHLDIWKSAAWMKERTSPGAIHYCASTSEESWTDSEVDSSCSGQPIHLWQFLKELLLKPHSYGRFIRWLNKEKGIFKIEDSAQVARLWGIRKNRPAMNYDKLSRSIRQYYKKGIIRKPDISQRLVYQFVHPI
# In short: as §1
# ETV7 = molecular target: T10, ETV7 (Homo sapiens, UniProt Q9Y603 1-341); details: protein: recombinant; tags: N-terminal GST; dsDNA, one strand shown
# T10 sequence: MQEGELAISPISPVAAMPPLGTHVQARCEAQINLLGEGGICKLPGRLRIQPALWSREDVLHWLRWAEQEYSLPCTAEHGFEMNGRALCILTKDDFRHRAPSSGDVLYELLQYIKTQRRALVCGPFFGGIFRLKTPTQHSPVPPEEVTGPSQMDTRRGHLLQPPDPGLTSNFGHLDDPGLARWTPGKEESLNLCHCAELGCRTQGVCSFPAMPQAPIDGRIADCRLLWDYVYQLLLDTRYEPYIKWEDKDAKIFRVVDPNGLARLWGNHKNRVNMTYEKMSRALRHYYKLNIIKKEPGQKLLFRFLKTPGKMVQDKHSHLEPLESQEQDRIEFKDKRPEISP
# In short: as §1
# ELF5 = molecular target: T11, ELF5 (Homo sapiens, UniProt Q9UKW6-2 1-255); details: protein: recombinant; tags: N-terminal GST; dsDNA, one strand shown
# T11 sequence: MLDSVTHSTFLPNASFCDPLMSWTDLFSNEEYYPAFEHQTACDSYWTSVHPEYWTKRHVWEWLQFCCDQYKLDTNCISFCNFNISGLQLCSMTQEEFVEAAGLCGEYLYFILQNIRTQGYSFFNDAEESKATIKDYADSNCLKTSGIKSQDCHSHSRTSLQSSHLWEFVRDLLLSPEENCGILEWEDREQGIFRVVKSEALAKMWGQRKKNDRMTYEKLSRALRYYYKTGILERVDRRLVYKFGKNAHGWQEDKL
# In short: as §1
# ETV3 = molecular target: T12, ETV3 (Homo sapiens, UniProt P41162-2 1-143); details: protein: recombinant; tags: N-terminal GST; dsDNA, one strand shown
# T12 sequence: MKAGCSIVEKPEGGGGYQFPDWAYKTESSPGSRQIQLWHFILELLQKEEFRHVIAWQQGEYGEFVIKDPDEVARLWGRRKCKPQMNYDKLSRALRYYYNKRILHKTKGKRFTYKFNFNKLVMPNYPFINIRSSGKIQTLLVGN
# In short: as §1
# ETV6 = ETV6 (Homo sapiens, UniProt P41212 1-452); details: protein: recombinant; tags: N-terminal GST; dsDNA, one strand shown
# ETV6, sequence (P41212 whole entry): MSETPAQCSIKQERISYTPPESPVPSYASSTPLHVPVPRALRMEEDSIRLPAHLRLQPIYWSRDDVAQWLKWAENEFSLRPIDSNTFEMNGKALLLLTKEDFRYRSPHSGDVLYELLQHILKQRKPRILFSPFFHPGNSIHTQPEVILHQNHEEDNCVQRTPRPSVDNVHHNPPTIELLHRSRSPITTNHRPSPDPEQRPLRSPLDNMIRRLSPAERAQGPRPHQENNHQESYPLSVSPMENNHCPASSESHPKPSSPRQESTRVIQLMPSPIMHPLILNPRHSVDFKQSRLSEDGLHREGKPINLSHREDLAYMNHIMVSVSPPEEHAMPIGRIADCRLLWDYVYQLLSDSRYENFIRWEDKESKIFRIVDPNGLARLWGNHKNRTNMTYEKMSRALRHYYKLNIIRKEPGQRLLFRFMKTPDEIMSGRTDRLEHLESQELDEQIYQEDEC
# In short: as §1
sequence,measurement,setting,value
GAAGAA,binding signal,FEV,"1.08 fold enrichment (6-mer frequency, TF over GST control)"
same,binding signal,ETV5,"1.16 fold enrichment (6-mer frequency, TF over GST control)"
same,binding signal,HSF1,"1.46 fold enrichment (6-mer frequency, TF over GST control)"
same,binding signal,SPIC,"1.18 fold enrichment (6-mer frequency, TF over GST control)"
same,binding signal,ELF4,"1.15 fold enrichment (6-mer frequency, TF over GST control)"
same,binding signal,ELK4,"1.17 fold enrichment (6-mer frequency, TF over GST control)"
same,binding signal,ETV2,"1.2 fold enrichment (6-mer frequency, TF over GST control)"
same,binding signal,ELF3,"1.26 fold enrichment (6-mer frequency, TF over GST control)"
same,binding signal,ETV1,"1.2 fold enrichment (6-mer frequency, TF over GST control)"
same,binding signal,ERF,"1.02 fold enrichment (6-mer frequency, TF over GST control)"
same,binding signal,ETV3L,"1.18 fold enrichment (6-mer frequency, TF over GST control)"
same,binding signal,ETS2,"1.16 fold enrichment (6-mer frequency, TF over GST control)"
same,binding signal,SPDEF,"1.09 fold enrichment (6-mer frequency, TF over GST control)"
same,binding signal,ETV7,"1.16 fold enrichment (6-mer frequency, TF over GST control)"
same,binding signal,ELF5,"1.27 fold enrichment (6-mer frequency, TF over GST control)"
same,binding signal,ETV3,"1.12 fold enrichment (6-mer frequency, TF over GST control)"
same,binding signal,ETV6,"1.18 fold enrichment (6-mer frequency, TF over GST control)"
